Results from the supplement of paper PMC6555819.

Assays:
Experiment in all cases: PBM binding z-score (relative to random genomic background probes); higher = stronger binding; sequences stand for … in GC…GCGATTGACAGCGTAGAATGAAGG
[1] = test system: FXR:RXRa (NR concentration 270 nM, RXRa partner concentration 90 nM)
In short: (§1)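 Binding buffer was PBS pH 7.4 with 2% milk, 0.02% Triton X-100, 1 mM DTT, 0.2 mg/mL BSA and 0.4 mg/ml salmon testes DNA. In it, ligand-free nuclear receptor dimers were incubated 1 h on custom Agilent 4×180K protein-binding microarrays carrying double-stranded probes. Antibodies against each partner (one per run) detected binding, and z-scores were calculated against random background probes after regression normalization of scanned fluorescence.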

[2] = test system: LXRa:RXRa (NR concentration 270 nM, RXRa partner concentration 90 nM)
In short: as §1

[3] = test system: LXRa homodimer (NR concentration 270 nM)
In short: as §1

[4] = test system: LXRb:RXRa (NR concentration 270 nM, RXRa partner concentration 90 nM)
In short: as §1

[5] = test system: LXRb homodimer (NR concentration 270 nM)
In short: as §1

[6] = test system: PPARa:RXRa (NR concentration 270 nM, RXRa partner concentration 90 nM)
In short: as §1

[7] = test system: PPARg:RXRa (NR concentration 180 nM, RXRa partner concentration 90 nM)
In short: as §1

[8] = test system: PPARg:RXRa 270nM:90nM, anti-RXR (NR concentration 270 nM, RXRa partner concentration 90 nM)
In short: as §1

[9] = test system: PPARg:RXRa 30nM:10nM, anti-RXR (NR concentration 30 nM, RXRa partner concentration 10 nM)
In short: as §1

[10] = test system: PPARg:RXRa 90nM:30nM, anti-RXR (NR concentration 90 nM, RXRa partner concentration 30 nM)
In short: as §1

Row | Sequence | PBM binding z-score [1] | PBM binding z-score [2] | PBM binding z-score [3] | PBM binding z-score [4] | PBM binding z-score [5] | PBM binding z-score [6] | PBM binding z-score [7] | PBM binding z-score [8] | PBM binding z-score [9] | PBM binding z-score [10]
1 | CAAACTAGCTCAAAGGTCAAAGTCGAGCCAACCA | 5.95 | 5.85 | 4.59 | 5.66 | 2.54 | 6.14 | 9.32 | 8.51 | 8.32 | 9.43
2 | CGAACTAGGTCATTGACAAGACAGTGAATAGTAA | 3.79 | 2.42 | 0.115 | 2.04 | -0.0491 | 4.5 | 7.38 | 6.17 | 3.72 | 5.54
3 | ACAGACAGGTGATGAAGGTAACTCATGCTATCAT | -0.264 | -0.284 | 0.081 | -0.0857 | -0.304 | 0.0179 | 0.862 | -0.0647 | 0.121 | -0.0244
4 | CAGCCTAGGTCAGGGCCAATATAGGAGGAACGTT | 1.73 | 0.833 | -0.284 | 0.824 | -1.05 | 2.05 | 1.37 | 1.22 | 0.246 | 0.449
5 | GCGACTGGGGCATCAGCAGTTTACCATAACTTAA | -0.0811 | -0.328 | -0.256 | 0.505 | -0.674 | 0.605 | 0.756 | 1.18 | -0.193 | 0.414
6 | GCTGCTAGGCCAGGTTGGTCAGCTAACGGGTACG | -1 | -1.03 | -0.776 | -1.31 | -1.37 | -1.27 | -0.607 | -1.01 | -1.22 | -1.17
7 | TGATATAGGTAAACAGGTGAAAGTCCGTAAGTTA | 0.277 | 0.353 | 0.0822 | 0.388 | 0.0217 | 2.37 | 3.95 | 3.81 | 1.65 | 3.09
8 | AGTCAAAGTTCACTAGGTAACCTAAGATTCAGCT | 5.37 | 5.38 | 3.76 | 3.3 | 1.13 | 4.71 | 7.18 | 6.5 | 4 | 5.96
9 | CCTAGCAGGCCCGGGTCACTCAAGCATTTCGCTT | 1.18 | 1.11 | -0.362 | 1.25 | -0.958 | 2.17 | -0.225 | 0.755 | -0.825 | 0.0676
10 | TGAATGAGGTTATGAGATCAGGGAACGTTGCAAA | 1.67 | 1.4 | -0.558 | 0.95 | -0.381 | 3.11 | 1.64 | 1.96 | 0.899 | 1.31
11 | GATACTGGGTCAGCTAGAGGCCAGAGTATGGAAA | 0.906 | 0.796 | -0.487 | 0.388 | -0.812 | 2.91 | 3.87 | 3.8 | 0.981 | 2.65
12 | CCAGACAGGTAAAAGGTAACTCAGTCTGGTACGC | -0.0774 | 0.12 | -0.25 | 0.125 | -0.535 | 2.14 | 3.01 | 3.82 | 2.27 | 3.94
13 | CGTCCAAGGTCAATGCTAGGTCGGTGAAAGCATT | 5.99 | 4.42 | 0.539 | 3.19 | 0.14 | 4.79 | 3.29 | 4.06 | 1.09 | 2.58
14 | ATCGCAAGGTCGACGAGGTGAGTATACACCGTTT | 1.64 | 1.32 | -0.778 | 1.06 | -0.359 | 2.74 | 1.28 | 0.926 | -0.0262 | 0.379
15 | CCTCCGAGGACAGAAGGTCAGAGCTGTCCGCTTT | 1.46 | 1.7 | 0.408 | 1.37 | -0.149 | 1.89 | -0.0299 | 0.869 | -0.46 | 0.274
16 | TCTCGGAGGACACGATGGTCAGAGCTTTCCAGAG | 0.101 | -0.284 | -0.822 | -0.381 | -1.39 | -0.0198 | -0.18 | 0.7 | 1.73 | 1.07
17 | ACTTACGGGTCAACAAGGTTATAGCACGCGTATA | 6.88 | 4.7 | 0.809 | 4.4 | 1.05 | 6.09 | 5.69 | 5.32 | 2.2 | 4.02
18 | CCTAGTAGGCCAGGGTCACTCAAGCATTTCGCTT | 1.96 | 1.56 | -0.322 | 2.01 | -0.98 | 3.69 | 3.5 | 4.07 | 1.36 | 3.22
19 | CGAACTAGGTCATTGGCAGGACAGTGAATAGTAA | 4.29 | 2.62 | 0.219 | 1.66 | -0.306 | 4.73 | 7.68 | 6.26 | 3.37 | 5.72
20 | CGTCCAAGGTCAAAGGACAGTGAAGAGATGACGG | 6.9 | 5.32 | 0.749 | 3.74 | 1.13 | 5.6 | 5.59 | 5.73 | 2.46 | 4.8
21 | CATACTAGGTCACAGAGGTCAAAGTCCGTGCGTA | 6.69 | 6.83 | 7.84 | 6.16 | 2.94 | 6.09 | 8.98 | 7.72 | 5.14 | 7.44
22 | GCTATTAGTTGAAAGGGCAACCGTATGATTCTCG | 0.693 | 0.878 | 0.327 | 1.1 | -0.2 | 2.2 | 2.64 | 4.69 | 2.25 | 4.37
23 | CCTACTGGGCCACGAAAAGTCATTGATTCAGTGA | -0.198 | -0.0823 | -0.286 | -0.375 | -0.772 | 0.98 | 1.63 | 1.67 | 0.153 | 0.689
24 | CCTGCTAGGTCATGGTCAGATAATCTACAGTATG | 3.8 | 2.5 | 0.343 | 1.93 | 0.146 | 3.64 | 2.85 | 2.71 | 0.675 | 1.95
